According to the supplement of paper PMC10849652:
The full data set covers some 8,800 targets. This sample favours those with a hit. About 0.5% of all pairs of compound and target were hits. Unmarked numbers belong to inactive results.

Key:
Experiment in all cases: log2 fold change, soluble protein after heating vs DMSO (PISA); higher = thermal stabilisation; K562 lysate, 10 uM; active = over 0.2 and 3.5 SD of the protein, either way, in both replicates (recomputed)
[1] = compound: C#Cc1cccc(Nc2ncnc3cc(OCCOC)c(OCCOC)cc23)c1 [erlotinib]
Outline: (§1)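 The values are log-two fold changes in thermal stability compared with solvent controls and come from duplicates. They were obtained by TMTpro 16plex LC-MS/MS, with channel sums equalised, on the supernatant after 21,000xg for 90 min. That supernatant came from crude K562 extract at 1 mg/mL protein treated with 10 μM compound for 30 min, heated for 3 min across 48°C-58°C, pooled and brought to 0.5% NP-40 at 4°C.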

[2] = compound: C/C(=N\NC(=O)C1=CC(=CC=C1)S(=O)(=O)N2CCOCC2)/C3=C(C=CC(=C3)Cl)O
Outline: as §1

[3] = compound: C1=CC(=CC=C1C2=NC3=C(N2)C=C(C=C3)C(=O)N)OC4=CC=C(C=C4)Cl
Outline: as §1

[4] = compound: C1=CC2=C(C=CC(=C2)/C=C\3/C(=O)NC(=NCC4=CC=CS4)S3)N=C1
Outline: as §1

[5] = compound: C1=CC2=NC=CN=C2C=C1/C=C/3\C(=O)NC(=O)S3
Outline: as §1

[6] = compound: C1=CC=C(C=C1)C2=NC(=C(N2)C3=CC=NC=C3)C4=CC(=C(C=C4)Cl)O
Outline: as §1

[7] = compound: C1=CC=C2C(=C1)C3=NNC4=CC=CC(=C43)C2=O
Outline: as §1

[8] = compound: C1CCN(C1)C(=O)NC2=CC=CC(=C2)NC3=NC=C(C(=N3)NCCC4=CN=CN4)Br
Outline: as §1

[9] = compound: C1CN(CCC1(CC2=CC=C(C=C2)Cl)N)C3=NC=NC4=C3C=CN4
Outline: as §1

[10] = compound: C1COCCN1CCN2C3=CC=CC=C3N=C2NC(=O)C4=CC(=CC=C4)[N+](=O)[O-] [IRAK-1-4 Inhibitor I]
Outline: as §1

Sequence of UniProt Q16659 (Q16659 whole entry, looked up): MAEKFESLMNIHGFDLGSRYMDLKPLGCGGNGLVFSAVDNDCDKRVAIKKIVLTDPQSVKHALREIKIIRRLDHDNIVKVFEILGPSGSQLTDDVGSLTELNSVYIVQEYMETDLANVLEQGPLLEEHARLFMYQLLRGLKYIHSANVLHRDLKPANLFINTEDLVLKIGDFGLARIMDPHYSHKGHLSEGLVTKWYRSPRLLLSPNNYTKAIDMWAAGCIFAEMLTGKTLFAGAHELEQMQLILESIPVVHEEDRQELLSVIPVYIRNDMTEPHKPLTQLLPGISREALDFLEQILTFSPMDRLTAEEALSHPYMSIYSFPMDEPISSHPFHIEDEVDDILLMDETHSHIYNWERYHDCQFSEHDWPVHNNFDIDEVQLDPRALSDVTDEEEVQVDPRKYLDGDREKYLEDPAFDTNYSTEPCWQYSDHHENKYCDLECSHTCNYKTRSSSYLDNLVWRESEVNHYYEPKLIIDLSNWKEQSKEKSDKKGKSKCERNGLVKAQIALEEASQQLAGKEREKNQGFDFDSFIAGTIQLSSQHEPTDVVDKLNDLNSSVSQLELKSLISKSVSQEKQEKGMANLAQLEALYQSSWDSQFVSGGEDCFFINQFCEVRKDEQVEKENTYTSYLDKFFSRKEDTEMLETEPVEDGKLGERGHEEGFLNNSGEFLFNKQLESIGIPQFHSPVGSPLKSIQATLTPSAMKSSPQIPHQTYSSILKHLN
Sequence of UniProt Q9Y2X0 (Q9Y2X0 whole entry, looked up): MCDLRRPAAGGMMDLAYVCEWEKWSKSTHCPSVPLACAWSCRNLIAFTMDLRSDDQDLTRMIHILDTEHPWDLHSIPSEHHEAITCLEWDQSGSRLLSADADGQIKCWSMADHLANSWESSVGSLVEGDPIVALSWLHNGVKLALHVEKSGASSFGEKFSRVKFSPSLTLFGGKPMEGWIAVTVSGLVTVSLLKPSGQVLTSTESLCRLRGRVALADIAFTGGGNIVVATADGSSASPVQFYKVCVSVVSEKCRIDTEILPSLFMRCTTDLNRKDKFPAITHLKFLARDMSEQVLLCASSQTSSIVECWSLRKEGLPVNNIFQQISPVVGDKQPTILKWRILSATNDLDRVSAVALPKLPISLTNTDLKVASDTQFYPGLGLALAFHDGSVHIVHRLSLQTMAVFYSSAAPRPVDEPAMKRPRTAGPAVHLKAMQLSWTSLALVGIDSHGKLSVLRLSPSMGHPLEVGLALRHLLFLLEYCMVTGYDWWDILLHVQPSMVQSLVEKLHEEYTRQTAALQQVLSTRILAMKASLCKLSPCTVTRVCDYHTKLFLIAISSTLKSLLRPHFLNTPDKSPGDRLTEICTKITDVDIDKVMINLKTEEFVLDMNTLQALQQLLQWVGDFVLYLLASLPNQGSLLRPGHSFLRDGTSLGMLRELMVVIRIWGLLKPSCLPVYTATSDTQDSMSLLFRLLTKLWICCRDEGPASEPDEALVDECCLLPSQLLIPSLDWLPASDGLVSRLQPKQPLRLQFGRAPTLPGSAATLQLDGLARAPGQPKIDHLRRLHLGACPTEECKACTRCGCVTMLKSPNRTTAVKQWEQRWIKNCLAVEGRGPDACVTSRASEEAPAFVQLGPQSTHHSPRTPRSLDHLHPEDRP
Sequence of UniProt Q9H9A6 (Q9H9A6 whole entry, looked up): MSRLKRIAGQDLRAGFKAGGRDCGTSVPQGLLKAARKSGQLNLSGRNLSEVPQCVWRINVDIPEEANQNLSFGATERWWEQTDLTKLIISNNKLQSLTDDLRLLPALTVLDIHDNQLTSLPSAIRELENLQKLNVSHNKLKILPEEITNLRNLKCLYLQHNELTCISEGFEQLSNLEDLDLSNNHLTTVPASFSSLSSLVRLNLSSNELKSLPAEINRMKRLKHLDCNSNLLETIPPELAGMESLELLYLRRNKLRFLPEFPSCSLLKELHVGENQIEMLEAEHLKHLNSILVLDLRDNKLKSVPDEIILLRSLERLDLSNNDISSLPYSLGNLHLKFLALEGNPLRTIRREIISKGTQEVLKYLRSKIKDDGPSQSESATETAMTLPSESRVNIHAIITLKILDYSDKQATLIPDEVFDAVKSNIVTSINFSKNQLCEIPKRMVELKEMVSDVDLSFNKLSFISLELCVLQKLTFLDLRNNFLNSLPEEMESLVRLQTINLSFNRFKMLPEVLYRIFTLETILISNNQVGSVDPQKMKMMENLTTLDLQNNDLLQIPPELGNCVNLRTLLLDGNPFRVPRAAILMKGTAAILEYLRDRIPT
Sequence of UniProt Q13015 (Q13015 whole entry, looked up): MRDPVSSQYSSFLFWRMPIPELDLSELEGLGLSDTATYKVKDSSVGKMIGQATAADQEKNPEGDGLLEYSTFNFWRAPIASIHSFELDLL
Sequence of UniProt Q9BTT4 (Q9BTT4 whole entry, looked up): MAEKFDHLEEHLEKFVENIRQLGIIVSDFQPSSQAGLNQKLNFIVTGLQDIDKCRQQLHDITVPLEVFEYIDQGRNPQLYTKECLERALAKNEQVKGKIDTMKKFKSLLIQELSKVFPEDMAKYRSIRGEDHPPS
Sequence of UniProt Q7Z4S6 (Q7Z4S6 whole entry, looked up): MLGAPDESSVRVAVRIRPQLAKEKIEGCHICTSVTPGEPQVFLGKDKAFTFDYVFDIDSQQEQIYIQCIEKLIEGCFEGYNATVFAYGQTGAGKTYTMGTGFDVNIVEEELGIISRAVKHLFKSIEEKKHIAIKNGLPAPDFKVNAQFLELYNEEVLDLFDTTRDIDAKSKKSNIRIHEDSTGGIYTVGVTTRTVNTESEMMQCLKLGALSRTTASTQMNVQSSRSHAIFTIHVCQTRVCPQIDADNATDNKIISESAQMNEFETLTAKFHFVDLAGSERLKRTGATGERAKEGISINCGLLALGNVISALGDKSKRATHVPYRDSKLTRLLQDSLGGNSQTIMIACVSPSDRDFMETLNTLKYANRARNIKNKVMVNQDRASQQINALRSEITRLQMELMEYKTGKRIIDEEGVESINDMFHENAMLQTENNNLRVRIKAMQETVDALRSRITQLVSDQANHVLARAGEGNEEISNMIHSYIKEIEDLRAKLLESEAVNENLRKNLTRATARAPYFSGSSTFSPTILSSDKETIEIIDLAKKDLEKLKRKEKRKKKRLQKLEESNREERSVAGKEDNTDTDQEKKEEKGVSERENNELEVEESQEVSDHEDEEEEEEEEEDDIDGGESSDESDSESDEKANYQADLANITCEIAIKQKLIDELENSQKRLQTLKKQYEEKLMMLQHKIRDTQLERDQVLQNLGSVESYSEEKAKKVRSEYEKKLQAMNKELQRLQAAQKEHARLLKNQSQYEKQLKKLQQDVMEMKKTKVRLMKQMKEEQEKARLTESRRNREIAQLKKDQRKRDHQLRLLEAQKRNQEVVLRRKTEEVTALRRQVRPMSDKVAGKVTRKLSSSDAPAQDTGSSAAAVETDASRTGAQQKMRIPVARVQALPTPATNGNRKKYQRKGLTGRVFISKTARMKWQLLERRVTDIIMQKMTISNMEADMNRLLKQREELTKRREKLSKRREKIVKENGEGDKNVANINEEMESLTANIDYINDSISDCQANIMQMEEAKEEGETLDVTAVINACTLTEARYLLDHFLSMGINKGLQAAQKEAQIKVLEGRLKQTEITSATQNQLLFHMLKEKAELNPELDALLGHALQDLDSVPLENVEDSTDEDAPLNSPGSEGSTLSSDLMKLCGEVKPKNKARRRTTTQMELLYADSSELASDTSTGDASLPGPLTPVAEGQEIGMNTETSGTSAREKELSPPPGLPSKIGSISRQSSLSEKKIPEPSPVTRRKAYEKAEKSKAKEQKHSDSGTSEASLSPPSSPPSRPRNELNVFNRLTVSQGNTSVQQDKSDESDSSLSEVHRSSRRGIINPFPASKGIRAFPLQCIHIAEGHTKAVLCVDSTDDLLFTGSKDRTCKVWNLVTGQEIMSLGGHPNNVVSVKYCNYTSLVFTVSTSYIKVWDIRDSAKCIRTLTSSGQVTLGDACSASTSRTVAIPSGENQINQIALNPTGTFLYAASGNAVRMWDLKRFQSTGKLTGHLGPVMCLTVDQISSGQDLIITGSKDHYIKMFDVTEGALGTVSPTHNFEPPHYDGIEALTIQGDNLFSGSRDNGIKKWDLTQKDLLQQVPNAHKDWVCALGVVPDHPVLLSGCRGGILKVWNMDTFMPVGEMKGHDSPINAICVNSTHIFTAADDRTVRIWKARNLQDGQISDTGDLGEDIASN
Sequence of UniProt Q8NE86 (Q8NE86 whole entry, looked up): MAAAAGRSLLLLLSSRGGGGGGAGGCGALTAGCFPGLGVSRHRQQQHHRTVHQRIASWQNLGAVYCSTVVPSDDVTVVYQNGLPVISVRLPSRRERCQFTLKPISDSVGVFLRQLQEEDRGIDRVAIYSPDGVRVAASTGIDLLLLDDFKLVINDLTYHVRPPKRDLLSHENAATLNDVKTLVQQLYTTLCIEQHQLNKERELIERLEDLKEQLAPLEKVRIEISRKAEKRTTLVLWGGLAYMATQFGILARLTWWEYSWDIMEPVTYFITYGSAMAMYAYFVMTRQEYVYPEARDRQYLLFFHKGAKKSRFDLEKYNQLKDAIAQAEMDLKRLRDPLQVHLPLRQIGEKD
Sequence of UniProt Q9BQ69 (Q9BQ69 whole entry, looked up): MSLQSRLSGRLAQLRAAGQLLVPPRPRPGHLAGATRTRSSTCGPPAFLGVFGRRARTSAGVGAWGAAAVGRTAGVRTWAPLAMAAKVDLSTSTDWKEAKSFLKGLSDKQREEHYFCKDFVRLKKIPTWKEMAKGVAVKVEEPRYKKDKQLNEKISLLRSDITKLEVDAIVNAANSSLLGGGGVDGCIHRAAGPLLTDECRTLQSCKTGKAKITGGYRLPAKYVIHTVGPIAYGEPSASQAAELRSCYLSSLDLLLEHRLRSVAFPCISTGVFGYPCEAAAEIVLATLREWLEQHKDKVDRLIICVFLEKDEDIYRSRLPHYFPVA
Sequence of UniProt Q9H8H3 (Q9H8H3 whole entry, looked up): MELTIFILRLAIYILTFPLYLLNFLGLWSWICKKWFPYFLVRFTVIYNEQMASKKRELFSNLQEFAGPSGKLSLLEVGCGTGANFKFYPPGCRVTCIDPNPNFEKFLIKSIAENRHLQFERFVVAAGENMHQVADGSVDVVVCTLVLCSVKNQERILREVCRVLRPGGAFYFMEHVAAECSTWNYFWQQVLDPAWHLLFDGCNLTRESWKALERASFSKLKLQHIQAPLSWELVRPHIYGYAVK

Target	log2 fold change [1]	log2 fold change [2]	log2 fold change [3]	log2 fold change [4]	log2 fold change [5]	log2 fold change [6]	log2 fold change [7]	log2 fold change [8]	log2 fold change [9]	log2 fold change [10]
MCU (UniProt Q8NE86)	0.045	-0.028	-0.09	0.02	0.057	-0.035	0.084	0.055	0.015	0.064
MBLAC2 (UniProt Q68D91)	-0.052	-0.042	0.01	-0.055	0.012	0.018	0.065	0.026	-0.007	-0.027
LDAH isoform 2 (UniProt Q9H6V9)	-0.017	-0.015	-0.057	-0.023	0.005	-0.01	-0.021	-0.032	0	0.029
LAMP1 (UniProt P11279)	0.024	0.012	0.021	-0.009	0.012	0.006	-0.006	-0.023	0.038	0.091
MED10 (UniProt Q9BTT4)	0.049	-0.077	0.044	0.028	-0.149	-0.015	0.029	0.102	0.101	-0.022
LLGL1 (UniProt Q15334)	0.036	-0.06	0.021	0.02	0.007	0.001	-0.112	-0.08	0.018	-0.136
MAD2L2 (UniProt Q9UI95)	0.173	0.004	0.209	-0.035	0.035	-0.09	-0.101	0.094	0.102	0.004
MICU1 isoform 3 (UniProt Q9BPX6)	0.009	0.049	-0.029	-0.017	-0.012	-0.047	0.001	0.016	0.012	0.024
LUZP1 (UniProt Q86V48)	-0.074	-0.06	-0.033	0.027	-0.028	-0.009	0.031	-0.009	0.009	0.085
KIF21A isoform 5 (UniProt Q7Z4S6)	-0.025	0.022	-0.002	0.01	-0.013	-0.016	-0.034	-0.009	0.01	-0.002
KIF11 (UniProt P52732)	-0.014	0.012	-0.016	-0.004	-0.004	-0.004	-0.023	-0.005	-0.013	-0.033
KIFC1 (UniProt Q9BW19)	0.003	0.061	0.011	-0.002	-0.048	0.011	-0.012	-0.009	0.025	-0.023
MORC2 (UniProt Q9Y6X9)	0.039	-0.05	-0.002	0.015	-0.016	-0.001	-0.033	0.006	-0.023	0.034
MCCC1 (UniProt Q96RQ3)	0.037	-0.028	0.048	-0.052	0.025	-0.029	-0.085	-0.022	0.077	-0.008
KLC4 isoform 3 (UniProt Q9NSK0)	0	-0.017	0.05	0	0	0.018	-0.029	-0.056	0.007	-0.021
MARK1 (UniProt Q9P0L2)	0.105	0.006	-0.018	0.029	-0.01	-0.001	-0.26	-0.255	-0.111	-0.045
LSM8 (UniProt O95777)	-0.034	0.003	-0.003	0.027	0.423 (active)	-0.026	0.066	-0.008	-0.021	0.028
MAP1S (UniProt Q66K74)	0.027	0	-0.023	-0.016	-0.018	0.003	-0.027	-0.044	0.005	0.01
MAP2K3 isoform 3 (UniProt P46734)	0.048	0.061	0.03	-0.063	0.03	-0.037	0.119	-0.006	0.129	0.03
MAT2B (UniProt Q9NZL9)	-0.009	-0.004	-0.033	-0.014	-0.006	-0.01	0.036	0.015	-0.004	0.017

Target	log2 fold change [1]	log2 fold change [2]	log2 fold change [3]	log2 fold change [4]	log2 fold change [5]	log2 fold change [6]	log2 fold change [7]	log2 fold change [8]	log2 fold change [9]	log2 fold change [10]
KIF2A isoform 4 (UniProt O00139)	-0.008	0.02	-0.014	-0.007	-0.037	0.001	-0.022	-0.02	-0.041	-0.026
MED16 (UniProt Q9Y2X0)	0.018	-0.033	0.001	0.019	-0.011	0.008	-0.071	0.01	-0.045	-0.001
MGAT5 (UniProt Q09328)	0.037	0.03	0.087	0.044	0.078	-0.003	0.132	-0.03	0.066	-0.05
KMT2A isoform 3 (UniProt Q03164)	-0.022	0.351	0.041	-0.047	-0.014	-0.069	-0.004	0.005	-0.06	0.07
METTL7A (UniProt Q9H8H3)	0.029	0.043	0.183	0.008	-0.041	0.048	-0.016	0.385 (active)	0.06	0.036
KIF2C (UniProt Q99661)	0.019	0.033	-0.008	-0.01	-0.008	0.002	-0.033	0.015	-0.006	-0.019
KIF14 (UniProt Q15058)	0.031	-0.06	0.016	-0.04	-0.176	0.01	-0.032	-0.002	0.008	-0.014
LZTS1 (UniProt Q9Y250)	0.182	0.832	0.291	-0.011	-0.12	0.113	-0.075	-0.2	-0.07	0.055
MAPK12 (UniProt P53778)	0	-0.026	0.009	0.016	0.041	0.023	0.001	-0.058	0.019	-0.048
LYRM4 (UniProt Q9HD34)	-0.009	0.016	0.02	-0.117	-0.017	-0.011	-0.002	-0.02	0.06	0.005
MLLT11 (UniProt Q13015)	0.053	-0.018	-0.271	0.063	-0.038	-0.018	-0.054	-0.372	0.111	0.044
MAP2K4 isoform 2 (UniProt P45985)	0.035	-0.069	-0.035	-0.003	-0.001	0.06	0.283	0.039	-0.058	0.048
MINDY1 isoform 3 (UniProt Q8N5J2)	0.052	-0.006	0.048	-0.031	0.245	0.053	0.056	-0.082	-0.066	-0.02
KRR1 (UniProt Q13601)	0.016	-0.232	-0.007	-0.019	0.009	-0.01	0.045	-0.032	0.06	-0.069
MAP2K7 isoform 4 (UniProt O14733)	-0.042	-0.034	0.037	0.091	0.241	0.044	0.586 (active)	-0.106	0.078	-0.123
MAP3K4 (UniProt Q9Y6R4)	0.051	-0.027	-0.026	0.011	-0.014	0.018	0.105	0.051	-0.101	-0.013
LETM1 (UniProt O95202)	-0.012	0.061	-0.157	0.012	0.014	0.01	0.044	-0.006	0.02	-0.013
MBTPS1 (UniProt Q14703)	0.033	-0.022	-0.044	-0.009	-0.053	0.029	-0.014	-0.029	0.131	-0.026
MACROD1 (UniProt Q9BQ69)	0.025	0.017	0.009	0.02	0.283	-0.005	-0.074	0.131	-0.002	0.081
LPIN1 isoform 7 (UniProt Q14693)	0.047	-0.046	0.027	0.003	0.003	0.011	-0.006	0.038	0.132	0.034

Target	log2 fold change [1]	log2 fold change [2]	log2 fold change [3]	log2 fold change [4]	log2 fold change [5]	log2 fold change [6]	log2 fold change [7]	log2 fold change [8]	log2 fold change [9]	log2 fold change [10]
LARP4B (UniProt Q92615)	-0.019	0.013	-0.027	-0.005	0.009	-0.021	0.033	0.012	-0.033	-0.025
MRPL15 (UniProt Q9P015)	0.037	-0.16	0.051	-0.026	-0.055	-0.017	0.004	-0.023	-0.016	0.034
MAPKAPK3 (UniProt Q16644)	-0.007	-0.088	0.042	0.022	-0.014	-0.01	-0.034	0.045	-0.052	-0.035
MAP2K2 (UniProt P36507)	0.049	0.005	0.023	-0.023	-0.006	0.001	0.249	0.219	0.017	0
MAPK6 (UniProt Q16659)	-0.004	0.036	0.019	0.006	0.015	0.001	0.069	0.068	0.015	-0.027
LRWD1 (UniProt Q9UFC0)	-0.031	-0.002	0.031	0.032	0.057	0.016	-0.014	0.002	0.03	-0.02
MRPL46 (UniProt Q9H2W6)	-0.027	-0.01	-0.039	-0.124	-0.069	0.023	0.089	-0.009	-0.064	0.035
LRRC40 (UniProt Q9H9A6)	-0.014	0.009	0.004	-0.002	-0.028	-0.015	-0.014	-0.036	-0.011	-0.017
MAPKAPK2 (UniProt P49137)	-0.047	0.041	0	0.192	0.003	0.013	0.026	-0.02	0.018	-0.017
KLHL36 (UniProt Q8N4N3)	-0.047	-0.001	0.06	-0.112	-0.313 (active)	-0.041	0.013	-0.009	0.084	0.011
MED13L (UniProt Q71F56)	0.048	-0.049	0.03	0.024	0.034	-0.014	-0.035	0.024	0.013	0.061
MOCS3 (UniProt O95396)	0.047	0.01	-0.033	-0.135	-0.011	-0.003	-0.02	0.143	-0.07	0.049
LIMK2 isoform 3 (UniProt P53671)	-0.013	-0.038	-0.048	0.062	0.053	0.016	0.003	-0.002	0.001	-0.031
MGST3 (UniProt O14880)	0.007	0.011	0.008	0.022	0.011	-0.021	-0.054	-0.009	-0.035	0.019
KLC2 (UniProt Q9H0B6)	-0.008	0.065	0.07	0.008	-0.056	0.004	-0.061	-0.048	-0.056	-0.009
LAGE3 (UniProt Q14657)	0.028	0.342 (active)	0.074	-0.008	-0.092	-0.018	0.091	0	0.022	0.06
KRIT1 (UniProt O00522)	0.071	0.061	0.043	-0.074	0.177	0.038	-0.034	-0.042	0.043	-0.073
LAP3 (UniProt P28838)	-0.034	0.08	0.082	-0.022	0.013	-0.026	-0.017	0.027	0.008	0.061
MARF1 (UniProt Q9Y4F3)	0.025	0.231	0.043	-0.157	0.122	0.019	0.073	-0.111	-0.035	-0.003
